In PubChem BioAssay (NCI):
Values joined by “and” are separate entries in the source; they are usually repeats but may differ in a detail not shown here. Identical values can stand only once. The panel holds about 79,000 compounds, 15% with a hit somewhere; the sample as a whole holds those more often. Some structures have more than one record in an assay (separate samples or runs), and their calls can disagree. Active and inactive are the calls of the source. No stated cut-off is given here; in the data, active means growth inhibition above about 70%; inactive means the rest.

Assays:
[1] = NCI Yeast Anticancer Drug Screen. Data for the rad18 strain (AID 177); settings: S. cerevisiae rad18 mutant growth inhibition, stronger effect = higher value
Outline: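 A genetically defined yeast mutant impaired in DNA damage repair was treated with test compounds, then its growth was measured against cultures receiving vehicle alone.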

[2] = NCI Yeast Anticancer Drug Screen. Data for the rad50 strain (AID 155);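 further: 0% = growth of vehicle-only cultures of the same strain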; settings: S. cerevisiae rad50 strain growth inhibition, stronger effect = higher value
Outline: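 Readout: growth inhibition relative to vehicle-treated cultures. Compound exposure was carried out in a genetically defined yeast strain deficient in DNA damage repair.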

[3] = NCI Yeast Anticancer Drug Screen. Data for the mec2-1 strain (AID 157); settings: S. cerevisiae mec2-1 strain, stronger effect = higher value
Outline: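 Readout is yeast growth inhibition, normalised to vehicle-treated controls, in the mec2-1 strain exposed to compound.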

[4] = NCI Yeast Anticancer Drug Screen. Data for the sgs1 mgt1 strain (AID 161);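 further: 0% = growth of cultures given vehicle only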; settings: S. cerevisiae sgs1 mgt1 strain, stronger effect = higher value
Outline: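 Yeast cells carrying a defined DNA-repair defect were exposed to test compounds. Growth inhibition was measured relative to vehicle-treated controls.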

[5] = NCI Yeast Anticancer Drug Screen. Data for the cln2 rad14 strain (AID 165);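 further: 0% = growth equal to vehicle treated cultures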; settings: S. cerevisiae cln2 rad14 strain, stronger effect = higher value
Outline: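 Relative to vehicle controls, growth inhibition of compound-treated cln2 rad14 yeast was recorded.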

[6] = NCI Yeast Anticancer Drug Screen. Data for the bub3 strain (AID 167); settings: S. cerevisiae bub3 mutant strain, stronger effect = higher value
Outline: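 Readout: yeast growth inhibition, expressed relative to vehicle-only wells. The test organism is a mutant strain from a panel with lesions in DNA repair or checkpoint genes.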

[7] = NCI Yeast Anticancer Drug Screen. Data for the mlh1 rad18 strain (AID 175); settings: S. cerevisiae mlh1 rad18 strain growth inhibition, stronger effect = higher value
Outline: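 Test agents were incubated with a yeast strain of defined genotype (DNA damage repair defect). Inhibition of growth was derived by comparison with vehicle-exposed cultures.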

[8] = NCI Yeast Anticancer Drug Screen. Data for the wt1 strain (AID 149);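 further: 0% = growth of vehicle-treated wt1 cultures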; settings: S. cerevisiae wt1 strain (SPY 50644) growth inhibition, stronger effect = higher value
Outline: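 Growth inhibition read against vehicle controls after compound exposure of the wt1 yeast strain.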

[9] = NCI Yeast Anticancer Drug Screen. Data for the rad50EPP+ strain (AID 151);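 further: 0% = growth of vehicle-treated control cultures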; settings: S. cerevisiae rad50 mutant strain, stronger effect = higher value
Outline: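 Exposing the rad50EPP+ strain to each compound, growth was compared with vehicle-only cultures to give inhibition.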

[10] = NCI Yeast Anticancer Drug Screen. Data for the rad14 strain (AID 159);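 further: 0% = growth of vehicle-treated control cultures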; settings: S. cerevisiae rad14 strain growth inhibition, stronger effect = higher value
Outline: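 Growth inhibition vs vehicle controls; genetically altered yeast strain (DNA damage repair defect) treated with test compounds.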

[11] = NCI Yeast Anticancer Drug Screen. Data for the CLN2oe strain (AID 163);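 further: 0% = growth of vehicle-only control cultures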; settings: S. cerevisiae CLN2oe strain, stronger effect = higher value
Outline: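 Values reflect how much compound exposure reduced yeast growth, referenced to vehicle-exposed cells. Assay organism is a strain with a defined genetic change affecting cell-cycle control.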

[12] = NCI Yeast Anticancer Drug Screen. Data for the wt2 strain (AID 169);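 further: 0% = growth of vehicle-treated yeast cultures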; settings: S. cerevisiae wt2 strain growth inhibition, stronger effect = higher value
Outline: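 Values express reduction in yeast growth under compound treatment, referenced to vehicle-treated cells.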

[13] = NCI Yeast Anticancer Drug Screen. Data for the mlh1 strain (AID 171);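 further: 0% = growth of vehicle-treated control cultures of the same strain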; settings: S. cerevisiae mlh1 strain growth inhibition, stronger effect = higher value
Outline: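 Steps: expose the defined-mutant yeast strain to compound; expose a parallel culture to vehicle; measure growth; express compound effect as inhibition relative to the vehicle culture.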

[14] = NCI Yeast Anticancer Drug Screen. Data for the sgs1 strain (AID 173);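 further: 0% = growth of vehicle-only control cultures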; settings: S. cerevisiae sgs1 mutant, stronger effect = higher value
Outline: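 Treat defined-mutant yeast with compound; measure growth; calculate inhibition relative to vehicle-treated cells.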

[15] = at 5.0 µM (retest, dose inferred, filed as 0.5)
[16] = at 50.0 µM (retest, dose inferred, filed as 5.0)

Measured: growth inhibition

CC1CN=C(Nc2ccccc2)S1 (centres undefined)
inactive: [1]; at 1.2 µM -50% | [1]; at 3.7 µM -54% | [1]; at 11.0 µM -51% | [1]; at 33.0 µM -58% | [1]; at 100.0 µM -42%

COC(COC(N)=O)C1=C(N2CC2)C(=O)C(C)=C(N2CC2)C1=O (centres undefined)
active: [2]; [16] 98% | [3]; [16] 99% | [3]; at 50.0 µM 71.2% | [4]; [16] 99% | [5]; [16] 98% | [6]; [16] 99% | [7]; [15] 76% | [7]; [16] 97%
inactive: [2]; [15] 47% | [2]; at 50.0 µM 66.1% | [3]; [15] 39% | [4]; [15] 50% | [4]; at 50.0 µM 43.3% | [5]; [15] 40% | [5]; at 50.0 µM 50.6% | [6]; [15] 42% | [6]; at 50.0 µM 24.9%

CC(C)(Br)C(=O)C(Br)Br
active: [2]; [15] 97% | [2]; [16] 99% | [2]; at 50.0 µM 86.3% | [3]; [15] 100% | [3]; [16] 99% | [3]; at 50.0 µM 89% | [4]; [15] 98% | [4]; [16] 99% | [4]; at 50.0 µM 89.7% | [5]; [15] 95% | [5]; [16] 99% | [5]; at 50.0 µM 88.8% | [6]; [15] 100% | [6]; [16] 99% | [6]; at 50.0 µM 88.7% | [7]; [15] 98% | [7]; [16] 98%

[Pt].c1ccc(P(CCP(c2ccccc2)c2ccccc2)CCP(c2ccccc2)c2ccccc2)cc1
active: [2]; at 33.0 µM 94% | [2]; [16] 90% | [2]; at 50.0 µM 79% | [2]; at 100.0 µM 93% | [3]; at 33.0 µM 94% | [3]; [16] 94% | [3]; at 50.0 µM 85.2% | [3]; at 100.0 µM 94% | [4]; [16] 90% | [4]; at 50.0 µM 82% | [6]; at 33.0 µM 96% | [6]; [16] 91% | [6]; at 50.0 µM 75.7% | [6]; at 100.0 µM 95% | [7]; [16] 92% | [7]; at 50.0 µM 75.8%
inactive: [2]; at 1.2 µM -13% | [2]; at 3.7 µM 11% | [2]; [15] 22% | [2]; at 11.0 µM 23% | [3]; at 1.2 µM -27% | [3]; at 3.7 µM -14% | [3]; [15] -3% | [3]; at 11.0 µM 6% | [4]; [15] 8% | [6]; at 1.2 µM 8% | [6]; at 3.7 µM 4% | [6]; [15] 4% | [6]; at 11.0 µM 26% | [7]; [15] 16%

O=S(=O)(CCl)C(Cl)(Cl)Cl
83.6% (active) and 43.4% (inactive): [5]; at 50.0 µM
94.6% (active) and 62.2% (inactive): [3]; at 50.0 µM
95.8% (active) and 69.7% (inactive): [7]; at 50.0 µM
92% (active) and 61% (inactive): [2]; [16]
80% (active) and 56% (inactive): [6]; [16]
92.7% (active) and 67.8% (inactive): [6]; at 50.0 µM
active: [7]; [16] 86% and 73%
inactive: [2]; [15] 9% and 5% | [3]; [15] 13% and -32% | [3]; [16] 66% and 49% | [4]; [15] 4% and 3% | [4]; [16] 59% and 67% | [5]; [15] -2% and 1% | [5]; [16] 44% and 36% | [6]; [15] 36% and 1% | [7]; [15] 5% and 4%
94.5% (active) and 63.5% (inactive): [2]; at 50.0 µM
97% (active) and 51.5% (inactive): [4]; at 50.0 µM

c1ccc2c(NCCCCCCCCNc3c4ccccc4nc4ccccc34)c3ccccc3nc2c1
active: [2]; [15] 87% | [2]; [16] 97% | [2]; at 50.0 µM 85.3% | [3]; [15] 89% | [3]; [16] 98% | [3]; at 50.0 µM 87.5% | [4]; [16] 90% | [4]; at 50.0 µM 75.4% | [5]; [16] 83% | [6]; at 50.0 µM 80.2% | [7]; [15] 91% | [7]; [16] 97%
inactive: [4]; [15] 64% | [5]; [15] 44% | [5]; at 50.0 µM 46.7% | [6]; [15] 68% | [6]; [16] 49%

COC(=O)c1c(C)ccc2c(O)c3c(cc12)C(=O)c1c2c(cc(O)c1C3=O)C1(C)OC(C)(O2)C(O)C(N(C)C)C1O (centres undefined)
inactive: [8]; at 1.2 µM 5% | [8]; at 3.7 µM 1% | [8]; at 11.0 µM 22% | [9]; at 1.2 µM -2% | [9]; at 3.7 µM 17% | [9]; at 11.0 µM 51% | [9]; at 100.0 µM 67% | [2]; at 1.2 µM 4% | [2]; at 3.7 µM 35% | [2]; [15] 10% | [3]; at 1.2 µM -3% | [3]; at 3.7 µM 3% | [3]; [15] 6% | [10]; at 1.2 µM 0% | [10]; at 3.7 µM 18% | [11]; at 1.2 µM -7% | [11]; at 3.7 µM 0% | [11]; at 11.0 µM 39% | [5]; [15] 39% | [6]; at 1.2 µM -4% | [6]; at 3.7 µM -2% | [6]; [15] -19% | [6]; at 11.0 µM 64% | [12]; at 1.2 µM -1% | [12]; at 3.7 µM 4% | [12]; at 11.0 µM 39% | [13]; at 1.2 µM 2% | [13]; at 3.7 µM 19% | [13]; at 11.0 µM 68% | [14]; at 1.2 µM 0% | [14]; at 3.7 µM 7% | [14]; at 11.0 µM 44% | [7]; [15] 1%
active: [8]; at 33.0 µM 79% | [8]; at 100.0 µM 94% | [9]; at 33.0 µM 74% | [2]; at 11.0 µM 90% | [2]; at 33.0 µM 92% | [2]; [16] 98% | [2]; at 50.0 µM 97% | [2]; at 100.0 µM 84% | [3]; at 11.0 µM 70% | [3]; at 33.0 µM 97% | [3]; [16] 98% | [3]; at 50.0 µM 95.5% | [3]; at 100.0 µM 88% | [10]; at 11.0 µM 98% | [10]; at 33.0 µM 95% | [10]; at 100.0 µM 89% | [11]; at 33.0 µM 94% | [11]; at 100.0 µM 92% | [5]; [16] 97% | [5]; at 50.0 µM 92.9% | [6]; at 33.0 µM 96% | [6]; [16] 98% | [6]; at 50.0 µM 95.7% | [6]; at 100.0 µM 89% | [12]; at 33.0 µM 97% | [12]; at 100.0 µM 94% | [13]; at 33.0 µM 97% | [13]; at 100.0 µM 95% | [14]; at 33.0 µM 96% | [14]; at 100.0 µM 91% | [7]; [16] 98% | [7]; at 50.0 µM 96.5%
